tested on: PIP5K2B; details: concentration: 1 μM, replicates: in singlicate; n = 1
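Also: KINOMEscan kinase panel screen.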

SMILES | %Inh [%]
c1ccc(-c2ccnc3[nH]ccc23)cc1 [SB-693578] | 4
O=C(Nc1n[nH]c2nc(-c3cccs3)c(Br)cc12)C1CCCC1 [SB-743341] | 3
CN1c2ccc(-c3ccc(C(N)=O)cc3)cc2-c2[nH]ncc2S1(=O)=O | 6
Fc1ccc(-c2nc3n(c2-c2ccncc2)CCS3)cc1 [GI98581] | 0
CCc1ccc(-c2ccc3c(c2)-c2n[nH]cc2S(=O)(=O)N3C)cc1 | 0
COC(=O)c1cccc(NC(=O)NC2CCN(c3ccnc(Nc4ccc(F)cc4)n3)C2)c1 (stereo not shown) [GSK1379725] | 9
COc1cccc(CNC(=O)NC2CCN(c3ccnc(Nc4ccc(F)cc4)n3)C2)c1 (stereo not shown) [GSK1379723] | 8
CNc1cc(-c2ccc3c(N)n[nH]c3c2)nc(N)n1 [GSK2224810] | 5
Cc1ccc(NC(=O)Nc2ccccc2F)cc1-c1ccc(C(=O)Nc2ccncc2)cc1 [GSK1398477] | 0
CS(=O)(=O)Cc1ccc(Nc2nccc(-c3c(-c4cccc(NC(=O)C5CCCCC5)c4)nn4ncccc34)n2)cc1 [GSK350559] | 12
Cc1cccc2c(-c3ccncn3)c(-c3ccc(F)cc3)nn12 [GW515532] | 0
Cc1ccc(NC(=O)c2ccc(Cl)cc2)cc1-c1ccc(C(=O)Nc2ccncc2)cc1 [GSK1398467] | 0
COc1ccc(CSc2nnc(-c3ccc4c(c3)CCO4)o2)cc1 | 9
Cc1ccccc1-c1cc(-c2c[nH]nc2-c2ccccn2)ccn1 [GW680061] | 15
COC(=O)C(Cc1ccccc1)NC(=O)NC1CCN(c2ccnc(Nc3ccc(F)cc3)n2)C1 (stereo not shown) [GSK1379714] | 30
COc1ccc2cc(-c3nc(-c4ccccc4C(C)C)[nH]c3-c3ccncc3)ccc2c1 [SB-660566] | 38
Nc1cccc(-c2ccc3c(N)n[nH]c3c2)n1 [GSK2192730] | 4
O=C1NC(=O)C(c2ccc(Cl)cc2)=C1Nc1ccc(O)cc1 [SB-340867] | 0
CCn1c(-c2c(N)noc2C)nc2cnccc21 [SB-737856] | 19

SMILES | %Inh [%]
COC(=O)c1cccc(NC(=O)NC2CCN(c3ccnc(Nc4ccc(OC)cc4)n3)C2)c1 (stereo not shown) [GSK1379746] | 19
Cc1ccc(NC(=O)Nc2ccc(Cl)cc2)cc1-c1ccc(C(=O)Nc2ccncc2)cc1 [GSK1398472] | 12
COc1ccc(Nc2nccc(N3CCC(NC(=O)c4cc5ccccc5s4)C3)n2)cc1 (stereo not shown) [GSK1379738] | 13
CC(=O)c1cccc(NC(=O)NC2CCN(c3ccnc(Nc4ccc(F)cc4)n3)C2)c1 (stereo not shown) [GSK1379710] | 8
Cc1ccccc1Cn1ccn2c(=O)cc(N3CCOCC3)nc12 [GSK2269905] | 12
CS(=O)(=O)CCNCc1nc(-c2ccc3ncnc(Nc4ccc5c(cnn5Cc5ccccc5)c4)c3c2)cs1.Cl.Cl [GW569716] | 19
O=C1NC(=O)C(c2ccc(Cl)cc2)=C1Nc1cccc(Cl)c1 [SB-317651] | 0
Cc1ccc(-c2nc(Nc3ccncc3)c3ccccc3n2)s1 [GSK189015] | 14
Cc1ccc(NC(=O)Nc2ccc(Cl)c(C(F)(F)F)c2)cc1-c1ccc(C(=O)Nc2ccncc2)cc1 [GSK1398470] | 0
Cn1cncc1-c1cc2c(Nc3ccc(OCc4ccccc4)cc3)ncnc2cn1 [GW281179] | 0
COc1ccc(CSc2nnc(-c3ccc4ncsc4c3)o2)cc1C(F)(F)F | 17
O=C(Nc1n[nH]c2cc(-c3ccsc3)ccc12)C1CC1 [SB-732932] | 52
O=C(Nc1n[nH]c2nc(-c3cccs3)c(Br)cc12)C1CC1 [SB-735297] | 0
CNCc1ccc2nc(NC(=O)c3ccc(C(C)(C)C)cc3)cn2c1 | 11
Cc1c(Cn2c(C)c(C)n3c(=O)cc(N4CCOCC4)nc23)cccc1C(F)(F)F [GSK2328680] | 20
CC(C)c1ccc(O)cc1Nc1ccnc2ccc(C(F)(F)F)cc12 [GW482059] | 7
CSc1ccc(-c2nc3n(c2-c2ccncc2)CCC3)cc1 [SKF-105561] | 21
O=c1cc(N2CCOCC2)nc2n(Cc3ccccc3F)ccn12 [GSK2297428] | 19
